Reference: PubChem BioAssay
Active and inactive are the calls of the source. Unless noted, no rule for the calls is given here.

Columns and labels:
[1] = test system: XIP peptide (Xip251-270) binding; assay: small-molecule binders of XIP peptide, primary screen, biochemical, small-molecule microarray, fluorescence 635/667 nm, 0.1 µg/mL protein (AID 1182); conditions: fluorescent protein binding, 635 nm, higher = more signal, called active from +8 up or from −8 down
XIP peptide (Xip251-270) = assay: small-molecule binders of XIP peptide, primary screen, biochemical, small-molecule microarray, fluorescence 635/667 nm, 0.5 µg/mL protein (AID 1183); conditions: small-molecule microarray binding, fluorescence 635 nm; higher = more signal
[2] = Plasmodium falciparum growth inhibition, primary screen, strain 3D7, DAPI fluorescence, 100 nL (AID 1184);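 also: parasites grown inside human red blood cells in medium with human serum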; conditions: P. falciparum 3D7 growth, 3 d, higher = more signal
[3] = target: Homeobox protein Hox-A13 (Mus musculus) (UniProt Q62424); assay: inhibitors of HoxA13-DNA binding, primary screen, biochemical, fluorescence polarization, labeled oligonucleotide (AID 1185); conditions: 15 min, higher = more signal, called active from +8 up or from −8 down
[4] = inhibitors of hydroxyurea-induced Chk1 phosphorylation, primary screen, imaging, HeLa, phospho-Chk1 antibody, percent positive cells (AID 1186); conditions: hydroxyurea-induced phospho-Chk1 immunofluorescence imaging, higher = more signal
[5] = inhibitors of hydroxyurea-induced Chk1 phosphorylation, primary screen, imaging, HeLa, phospho-Chk1 nuclear intensity (AID 1187); conditions: hydroxyurea-induced phospho-Chk1 immunofluorescence imaging, higher = more signal

Chain of Homeobox protein Hox-A13 (Mus musculus) (Q62424 whole entry, looked up): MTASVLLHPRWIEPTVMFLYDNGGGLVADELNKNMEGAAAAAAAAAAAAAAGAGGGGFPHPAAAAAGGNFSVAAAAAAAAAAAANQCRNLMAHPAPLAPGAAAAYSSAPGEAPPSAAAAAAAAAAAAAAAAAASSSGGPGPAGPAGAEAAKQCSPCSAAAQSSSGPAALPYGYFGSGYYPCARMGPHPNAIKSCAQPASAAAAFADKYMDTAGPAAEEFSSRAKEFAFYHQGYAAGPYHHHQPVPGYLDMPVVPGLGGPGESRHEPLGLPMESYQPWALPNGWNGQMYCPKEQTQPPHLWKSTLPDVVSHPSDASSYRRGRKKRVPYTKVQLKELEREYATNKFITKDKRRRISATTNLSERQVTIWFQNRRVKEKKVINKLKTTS

SMILES	composite z-score [1]	composite z-score (XIP peptide (Xip251-270))	z-score [2]	z-score [3]	z-score [4]	z-score [5]
Cc1ccc(S[C@]2(C(=O)NC3CC3)CC(=O)N(Cc3cc(C(F)(F)F)cc(C(F)(F)F)c3)[C@@H]2c2ccc(CO)cc2)cc1	0.503 (inactive)	-0.0124	-0.442	-2.7 (inactive)	-0.144 (inactive)	-0.0725 (inactive)
C=CC[C@@]1(C(=O)N2CCOCC2)N=C(c2ccc(OCCCO)cc2)O[C@@H]1c1ccccc1	1.79 (inactive)	-0.526	-1.74	-5.67 (inactive)	-0.648 (inactive)	-0.241 (inactive)
C#C[C@H](O[Si](C#Cc1ccccc1)(C(C)C)C(C)C)c1ccccc1	0.114 (inactive)	0.311	-1.16	-1.52 (inactive)	0.116 (inactive)	0.201 (inactive)
O=C(NCC(F)(F)F)[C@@H]1c2ccccc2C(=O)N(Cc2ccccc2Cl)[C@H]1c1ccc(CO)cc1	0.0987 (inactive)	0.0561	-0.472	-2.37 (inactive)	0.178 (inactive)	0.449 (inactive)
NC(=O)NCC#Cc1ccc2c(c1)[C@]1(C(=O)N2)[C@H](C(=O)N2CCCCCCC2)[C@H]2C(=O)O[C@H](c3ccccc3)[C@H](c3ccccc3)N2[C@@H]1c1ccccc1OCCO	4.02 (inactive)	0.486	-1.83	4.43 (inactive)	0.323 (inactive)	0.671 (inactive)
O=C1O[C@@H](c2ccccc2)[C@@H](c2ccccc2)N2[C@@H](c3ccc(O)cc3)[C@]3(C(=O)Nc4ccc(C#CC5(O)CCCCCC5)cc43)[C@@H](C(=O)Nc3nc4ccccc4s3)[C@H]12	1.8 (inactive)	0.756	-0.697	-0.586 (inactive)	-0.44 (inactive)	-0.169 (inactive)
CCCC=C(CCC)[C@@H](NC(=O)c1ccc(C(F)(F)F)cc1)c1ccccc1	0.177 (inactive)	0.144	-1.55	-0.261 (inactive)	0.128 (inactive)	0.29 (inactive)
COCCOC(=O)N1C(=O)[C@@]2(c3cc(C#CC4=CCCCC4)ccc31)[C@H](C(=O)NC[C@H](O)c1ccccc1)[C@H]1C(=O)O[C@H](c3ccccc3)[C@H](c3ccccc3)N1[C@@H]2c1ccc(OCCO)cc1	-0.361 (inactive)	0.612	-1.73	2.05 (inactive)	0.0381 (inactive)	0.231 (inactive)
[N-]=[N+]=Nc1ccccc1C[C@@]1(C(=O)N2CCOCC2)N=C(c2ccc(OCCCO)cc2)O[C@@H]1c1ccccc1N=[N+]=[N-]	0.49 (inactive)	0.348	-2.28	-5.16 (inactive)	-1.03 (inactive)	-1.06 (inactive)
C[C@H]1NC(=O)[C@@H](C)NC(=O)[C@@]23C(=O)N[C@@H](Cc4ccccc4)C2[C@H](C)[C@@]2(C)O[C@H]2C3/C=C/C/C=C\CNC1=O (some centres undefined)	0.378 (inactive)	-0.166	-0.428	-3.98 (inactive)	-0.318 (inactive)	0.412 (inactive)
C=CCNC(=O)[C@H]1[C@@H]2C(=O)O[C@@H](c3ccccc3)[C@@H](c3ccccc3)N2[C@@H](c2ccccc2OCCO)[C@]12C(=O)N(C(=O)OCCOC)c1ccc(C#CCC(C(=O)OC)C(=O)OC)cc12	1.09 (inactive)	0.818	-2.36	0.6 (inactive)	-0.263 (inactive)	-0.35 (inactive)
C=C(CCCC)/C(=C/C[C@H](OC(=O)c1ccncc1)c1cccc(OCCO)c1)c1cc(C(=O)OC)ccc1OC	2.08 (inactive)	0.305	-3.26	-4.52 (inactive)	-0.433 (inactive)	-0.355 (inactive)
CCCCCCc1nc(C2CC2)c(C)c2c1[Si](C(C)C)(C(C)C)OC2	-0.0485 (inactive)	-0.462	-2.41	2.65 (inactive)	-0.53 (inactive)	-0.23 (inactive)
O=C1c2ccccc2[C@](Cc2ccccc2I)(C(=O)O)[C@H](c2ccc(CO)cc2)N1C1CCCCC1	1.87 (inactive)	0.734	-1.49	-2.96 (inactive)	-0.225 (inactive)	-0.395 (inactive)
Cc1cc(C)c(C(O)C2C=CC3C(=O)N(C)C(=O)C3N2N2CCCCC2)c(C)c1 (centres undefined)	0.0255 (inactive)	0.849	1.09	-3.3 (inactive)	-0.514 (inactive)	-0.224 (inactive)
COC(=O)c1ccc(C#CC(NP(=O)(c2ccccc2)c2ccccc2)c2ccccc2)cc1 (centres undefined)	0.238 (inactive)	-0.0253	-0.253	-3.02 (inactive)	-1.14 (inactive)	-1.03 (inactive)
O=C1c2ccccc2[C@](Cc2ccccc2I)(C(=O)NCC(F)(F)F)[C@H](c2ccc(CO)cc2)N1Cc1ccccc1C(F)(F)F	0.57 (inactive)	0.188	0.121	-2.47 (inactive)	-0.103 (inactive)	0.14 (inactive)

SMILES	composite z-score [1]	composite z-score (XIP peptide (Xip251-270))	z-score [2]	z-score [3]	z-score [4]	z-score [5]
CCOC(=O)C1=CC[C@@H](c2ccccc2)N(S(=O)(=O)c2ccc(C)cc2)[C@H]1C	0.214 (inactive)	0.862	-1.5	-2.38 (inactive)	-0.325 (inactive)	-0.586 (inactive)
C=CC[C@@]12N=C(c3ccc(OCCCO)cc3)O[C@@H]1c1ccccc1CN(Cc1ccccc1)C2=O	1.54 (inactive)	0.78	-2.61	-1.94 (inactive)	-0.367 (inactive)	0.0207 (inactive)
CC(C)[Si](OCC[C@H]1O[C@]2(C(=O)N(Cc3ccccc3)c3ccccc32)[C@@H](C)[C@@H]1[Si](C)(C)O)(C(C)C)C(C)C	-0.177 (inactive)	0.457	-1.94	-0.292 (inactive)	-0.558 (inactive)	-0.322 (inactive)
COc1ccc([Si](C)(C)[C@@H]2[C@@H](CCO)O[C@]3(C(=O)N(Cc4ccccc4)c4ccccc43)[C@H]2C)cc1	0.151 (inactive)	0.283	-1.96	0.563 (inactive)	-0.0106 (inactive)	0.402 (inactive)
C=CCC(OC(C)=O)[C@@H]1[C@@H](N(Cc2ccc(-c3ccccc3)cc2)C(=O)c2ccc(C)cc2)c2cc(OCCCO)ccc2N1C(=O)c1ccc(-c2ccccc2)cc1 (some centres undefined)	-0.0684 (inactive)	-0.322	-2.66	-1.35 (inactive)	0.0807 (inactive)	0.582 (inactive)
CC1CC/C=C\[C@H]2OC34C=CCN(Cn5nnc6ccccc65)C(=O)[C@H]3N(C(C)CO)C(=O)[C@@H]4C2C(=O)O1 (some centres undefined)	0.205 (inactive)	0.0783	0.189	-4.29 (inactive)	-0.087 (inactive)	-0.361 (inactive)
Cc1ccc(S[C@]2(C(=O)NC(C)C)CC(=O)N(C3Cc4ccccc4C3)[C@@H]2c2ccc(CO)cc2)cc1	0.137 (inactive)	0.882	-1.29	-3.21 (inactive)	0.0695 (inactive)	0.0887 (inactive)
C=CC[C@]1(C(=O)NCC(O)CO)N=C(c2ccc(OCCCO)cc2)O[C@H]1c1ccccc1 (some centres undefined)	0.654 (inactive)	0.124	-0.851	-5.04 (inactive)	-0.147 (inactive)	-0.0911 (inactive)
C=CCC1=C[C@H]2[C@H]([C@@H]3C=C[C@]2(CC=C)C(=O)[C@]32CO2)[C@@]2(CO2)C1=O	1.7 (inactive)	-0.489	-0.0419	-1.29 (inactive)	-0.556 (inactive)	-0.606 (inactive)
COC(=O)Cn1c(C(=O)N2CCCC2)cc2c1C[C@H]1CN(C(=O)c3ccccc3)[C@@](Cc3ccccc3)(C(=O)OC)[C@@H]21	0.564 (inactive)	0.535	-0.252	-4.99 (inactive)	-1.29 (inactive)	-0.687 (inactive)
Cc1ccc(N2C(=O)c3ccccc3[C@](C)(C(=O)NCC(C)C)[C@@H]2c2ccc(CO)cc2)nc1	-0.223 (inactive)	-0.662	0.11	-2 (inactive)	0.341 (inactive)	0.123 (inactive)
Cc1ccc(S[C@]2(C(=O)O)CC(=O)N(Cc3ccccc3)[C@@H]2c2ccc(CO)cc2)cc1	-0.242 (inactive)	-0.655	-0.254	-2.96 (inactive)	-0.947 (inactive)	-1.23 (inactive)
O=C1O[C@@H](c2ccccc2)[C@@H](c2ccccc2)N2[C@@H](c3ccccc3OCCO)[C@]3(C(=O)Nc4ccc(C#CC5=CCCCC5)cc43)[C@@H](C(=O)O)[C@H]12	0.364 (inactive)	0.305	-0.662	-3.14 (inactive)	-0.379 (inactive)	-0.318 (inactive)
C[N+](C)(C)CCCCNC(=O)[C@@H]1C[C@@H]2C(=O)N3CCC[C@H]3C(=O)N2[C@@H]1c1cccc(OCCO)c1	3.4 (inactive)	0.839	-0.294	-1.2 (inactive)	-0.162 (inactive)	0.319 (inactive)
CC(C)(C)OC(=O)CC[C@@]1(C(=O)NCc2ccccc2)N=C(c2ccc(OCCCO)cc2)O[C@@H]1c1ccccc1	1.59 (inactive)	0.93	-2.25	-5.51 (inactive)	-1.17 (inactive)	-1.29 (inactive)
CCCC=C(CCC)[C@@H](NC(=O)c1ccccc1)c1ccccc1	-1.3 (inactive)	-0.905	-0.639	-0.832 (inactive)	-0.442 (inactive)	-0.784 (inactive)
C=CCC(OC(C)=O)[C@@H]1[C@@H](N(Cc2ccc(-c3cccc(C(F)(F)F)c3)o2)C(=O)Cc2ccc(F)cc2)c2cc(OCCCO)ccc2N1C(=O)c1ccc(-c2ccccc2)cc1 (some centres undefined)	-0.403 (inactive)	-0.829	-0.294	-1.2 (inactive)	0.634 (inactive)	-0.385 (inactive)
